# Screening data as filed in PubChem BioAssay.
# HT1080-NT tox – qHTS for induction of synthetic lethality in tumor cells producing 2HG: qHTS for the HT-1080-NT fibrosarcoma cell line. HT-1080-NT fibrosarcoma viability, CellTiter-Glo ATP luminescence, 48 h. AID 686970, 2013. Potency, µM (highest dose often 46.1 µM), inactives show at the highest dose activity, negative = less viability, usual class: cytotoxic. 1.6% of 360,000 active;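 further: NT is the 2HG producing partner of a matched IDH1 knockdown line; potency means the concentration at half of the fitted maximal effect; 0% = DMSO-treated cells and -100% = media-only wells without cells; nearly all actives have a fitted effect of over 55% in size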
#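 A 48-hour cytotoxicity screen used HT-1080-NT cells plated 2 hours before compound delivery. ATP-based CellTiter-Glo luminescence measured viability, normalized to DMSO and no-cell controls.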
# TDP1 cell noCPT – qHTS for Inhibitors of human tyrosyl-DNA phosphodiesterase 1 (TDP1): qHTS in cells in absence of CPT; Potency, µM (highest dose often 46.2 µM), without a hit: top-dose activity change, negative = growth inhibition, most hits filed as inhibitors; 15% of 420,000 active; DT40 Tdp1-/- hTDP1 cells, no CPT, ATP luminescence, 48 h; further: potency means the concentration at half of the fitted maximal effect; nearly all actives have a fitted effect of over 55% in size
#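 DT40 Tdp1-/-;hTDP1 cells, no CPT (DMSO vehicle only), 400 cells/well; compounds pin-transferred; ≥48 hr, 37 °C; CellTiter-Glo 30 min RT dark, luminescence read.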
# DT40 TDP1 CPT – qHTS for Inhibitors of human tyrosyl-DNA phosphodiesterase 1 (TDP1): qHTS in cells in presence of CPT | chicken DT40 Tdp1-/-;hTDP1 cells + 20 nM CPT, ATP luminescence, 48 h | Potency, µM (series often up to 46.2 µM), without a hit: at the top dose activity change, negative = growth inhibition, usual class: inhibitors | 12% of 420,000 active | AID 686979, 2013; further: potency means the concentration at half of the fitted maximal effect; nearly all actives have a fitted effect of over 55% in size
#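 Chicken DT40 Tdp1-/- cells complemented with human TDP1, 400 cells/well, exposed to compounds plus 20 nM camptothecin for at least 48 h at 37 C; viability read as ATP content by CellTiter-Glo luminescence.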
# ALOX12 inh – Primary qHTS assay for inhibitors of human arachidonate 12S-lipoxygenase (ALOX12): Round 2; Potency, µM (doses to about 108 µM), inactives show top-dose activity change, negative = inhibition, most hits filed as inhibitors; 1.1% of 580,000 active; purified 12hLO, xylenol orange hydroperoxide absorbance; AID 1671190, 2021; Polyunsaturated fatty acid lipoxygenase ALOX12 (Homo sapiens), P18054; further: potency means the concentration at half of the fitted maximal effect
# Target sequence (P18054 whole entry, looked up): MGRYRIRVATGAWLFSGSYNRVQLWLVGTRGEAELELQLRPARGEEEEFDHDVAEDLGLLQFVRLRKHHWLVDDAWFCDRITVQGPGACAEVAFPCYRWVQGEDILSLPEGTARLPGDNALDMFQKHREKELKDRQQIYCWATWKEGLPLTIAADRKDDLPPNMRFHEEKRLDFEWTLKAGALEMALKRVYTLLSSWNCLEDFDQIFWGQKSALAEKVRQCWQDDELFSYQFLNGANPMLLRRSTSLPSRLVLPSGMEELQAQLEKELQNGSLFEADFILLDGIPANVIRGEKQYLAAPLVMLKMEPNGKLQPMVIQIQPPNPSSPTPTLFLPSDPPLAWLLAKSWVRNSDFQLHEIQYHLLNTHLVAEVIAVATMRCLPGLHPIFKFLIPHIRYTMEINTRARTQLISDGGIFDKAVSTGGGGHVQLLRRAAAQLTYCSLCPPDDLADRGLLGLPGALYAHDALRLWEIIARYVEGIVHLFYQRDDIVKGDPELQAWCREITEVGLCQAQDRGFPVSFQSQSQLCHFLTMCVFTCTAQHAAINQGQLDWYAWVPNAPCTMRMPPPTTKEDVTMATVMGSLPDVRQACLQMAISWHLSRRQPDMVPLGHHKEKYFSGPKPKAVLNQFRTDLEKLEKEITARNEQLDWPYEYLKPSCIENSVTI
#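 Hydroperoxide product was detected by ferrous iron/xylenol orange as the 573 to 405 nm absorbance ratio. Arachidonic acid at 40 uM (final) was turned over for 30 min at room temperature by 150 nM human 12hLO, pH 7.0 Hepes buffer, after 15 min compound preincubation.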
# HT1080 IDH1KD tx – qHTS for induction of synthetic lethality in tumor cells producing 2HG: qHTS for the HT-1080-IDH1KD cell line | HT-1080 IDH1 knockdown viability, ATP luminescence, 48 h | 2% of 360,000 active | Potency, µM (highest dose often 46.1 µM), inactives show at the top dose activity, negative = toxicity, actives largely listed as cytotoxic;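 further: potency means the concentration at half of the fitted maximal effect; 0% = DMSO wells and -100% = cell-free medium wells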
#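 Assay cells: HT-1080 with IDH1 knockdown, 750 per well, RPMI/5% FBS. Exposure: 48 h at 37 °C following 2 h pre-incubation. Read: CellTiter-Glo luminescence; fitted concentration-response, curve class assigned.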
# IL1B secr inh – qHTS for Inhibitors of Inflammasome Signaling: IL-1-beta AlphaLISA Primary Screen. THP-1 LPS/ATP IL-1B secretion, AlphaLISA, 16 h; active compounds read low. activity change, % at 57.5 µM. 4.7% of 360,000 active. AID 743279, 2014; in the data active means activity change below about -50%; inconclusive means mostly about -30% to -49%
#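 THP-1 cells pretreated 1 hr with compounds (up to 57.5 uM final), then stimulated with LPS (250 ng/mL final) plus ATP (1.25 mM final); secreted IL-1B measured by AlphaLISA after 16 hr, decreased signal indicating inhibition.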
# * marks the source's active call; other numbers are inactive results; ? = inconclusive; . = no result shown; [ ] = dose if it differs, or a comment. Only a selection was taken, and hits are over-represented in it overall. Unless noted, the call rests on the fitted dose curve; in most records, active means well fitted curve in the direction sought with a large enough effect; inconclusive means small, poorly fitted or top-dose-only effect, or another doubt; inactive means no such curve, though single readings can be large; an effect the other way counts as inactive or inconclusive. Unless noted, on the % scale 0 is the no-effect control and ±100 the full control effect.
SMILES,HT1080-NT tox,TDP1 cell noCPT,DT40 TDP1 CPT,ALOX12 inh,HT1080 IDH1KD tx,IL1B secr inh
CC(=O)c1c(C)[nH]c(C(=O)CN2CCN(S(=O)(=O)c3ccccc3[N+](=O)[O-])CC2)c1C,-1%,13µM*,21µM*,-4%,-1%,-7
CCCCCCCCCOC(=O)C[n+]1csc(CCO)c1C,4%,10µM*,?,0%,0%,-19
O=C1C(c2ccc(F)cc2)N(CCc2ccc(Cl)cc2)C(=O)CN1C1CCCCC1 (configuration not stated),.,21µM*,16µM*,?,.,.
CCn1nc(C(=O)Nc2ccccc2C(=O)OC)c2ccccc2c1=O,.,.,.,16%,.,.
Cc1ccc(-c2nnn(CC(=O)N(c3ccccc3)C(C(=O)NC3CCCC3)c3ccncc3)n2)o1 (configuration not stated),5%,9%,9%,4%,1%,13
COc1ccc(OCC(=O)N2CCC3(CC2)N=C(c2ccc(C)cc2)NO3)cc1,.,.,.,9%,.,.
COc1ccc(C(=O)NCC(c2cccnc2)N2CCN(c3ccccc3)CC2)cc1 (configuration not stated),.,16µM*,?,5%,.,.
O=C(Nc1ccc(Cl)cc1)c1nc[nH]c1C(=O)Nc1ccccc1F,2%,15µM*,?,6%,24%,-15
Cn1cc(-c2cc3cnc(Nc4cccc(NS(C)(=O)=O)c4)cc3n2Cc2ccccc2)cn1,.,.,.,-4%,.,.
CC(=O)c1cccc(NS(=O)(=O)c2ccc(N/C=C\C(=O)c3ccc(F)cc3)cc2)c1,-26%,10µM*,13µM*,-6%,-24%,?
COC(=O)CCn1c(SC(C)C(=O)c2ccc(F)cc2)nc2ccccc2c1=O (configuration not stated),.,.,.,-20%,.,.
Clc1ccc(C2=C3CCCCn4c(-c5ccccc5)c[n+](c43)C2)cc1,?,?,?,-2%,?,-17
Cc1sc(NC(=O)c2ccco2)nc1-c1ccc2c(c1)CC(C)N2C(=O)C1CC1 (configuration not stated),7.9µM*,3.5µM*,6.3µM*,-7%,7.9µM*,-73*
CN(C)c1ccc(/C=C2\SC(=O)N(CC(O)Cn3c4ccccc4c4ccccc43)C2=O)cc1 (configuration not stated),-15%,?,?,7%,?,7
CC(C)Cc1nc2oc3c(NCC4CCCO4)ncnc3c2c2c1CCC2 (configuration not stated),7%,18µM*,13µM*,-3%,-1%,-27
CCN(Cc1ccccc1)S(=O)(=O)c1ccc(C(=O)N(CCCN(C)C)c2nc3ccc(F)cc3s2)cc1,?,-7%,?,?,?,-101*
CCN(CC)CCNC(=O)c1ccc2c(c1)sc1nc(-c3ccc(F)cc3)cn12,.,3.3µM*,5.8µM*,?,.,.
C=C(C)[C@@H]1CCC2(C(=O)O)CC[C@]3(C)[C@H](CC[C@@H]4[C@@]5(C)CCC(=O)C(C)(C)[C@@H]5CC[C@]43C)[C@@H]12 (some centres not stated),9%,3.7µM*,2.9µM*,11%,11%,54
COCCN1C(=O)c2ccccc2C(C(=O)NCCCN2CCCC2)C1c1c[nH]c2ccccc12 (configuration not stated),11%,26µM*,?,?,12%,3
Cc1nn(CC(O)Cn2c3c(c4ccccc42)CCN(C)C3=O)c(C)c1Br (configuration not stated),-5%,-19%,-20%,0%,-3%,-23
CC(C)Oc1cc(F)ccc1-c1cc(C(=O)NC2CCCCC2)[nH]n1,5%,?,21µM*,-17%,3%,0
CCOc1ccc(NC(=S)N(Cc2ccc(N(C)C)cc2)Cc2ccco2)cc1,6%,16µM*,?,15%,5%,-19
CCN(CC)C(=O)C1=C(C)N(Cc2ccccc2)C(=O)C(CC(=O)NCc2cccc3ccccc23)C1 (configuration not stated),-1%,18µM*,?,21%,-3%,-21
CCCc1c(-c2ccc(F)cc2F)ncn1Cc1ccccc1OC,18µM*,1.5µM*,2.1µM*,?,?,0
COc1ccc(-c2onc(C)c2C)cc1S(=O)(=O)N1CCN(c2ccc(Cl)cc2)CC1,.,8%,7%,-6%,.,.
SMILES,HT1080-NT tox,TDP1 cell noCPT,DT40 TDP1 CPT,ALOX12 inh,HT1080 IDH1KD tx,IL1B secr inh
Cn1c(CO[C@H]2CN(S(=O)(=O)c3ccc(Cl)cc3)C[C@H]2F)nc2ccccc21,.,.,.,-10%[176 µM],.,.
Cc1ccc2oc(C(=O)OCc3ccccc3)cc(=O)c2c1,.,.,.,1%,.,.
O=C1c2ccccc2C(=O)N1CCC#C/C=C1\c2ccccc2C(=O)N1c1ccccc1,15%,21µM*,?,15%,-11%,42
CN(Cc1ccc(OC(F)F)cc1)C(=O)Cn1nc(C(=O)O)c2ccccc2c1=O,.,.,.,-47%,.,.
O=C1c2ccccc2C(=O)N1CCCOc1ccccc1,4%,7%,7%,11%,1%[9.24 µM],44
O=C(Nc1nnc(-c2ccc3c(c2)OCCO3)o1)C1CCCCC1,3%,?,-28%,3%,1%,21
Cc1ccc(-n2cc(CNC(C)c3cnn(C)c3)c(-c3ccc(F)cc3)n2)cc1 (configuration not stated),-2%,21µM*,18µM*,-16%,-25%,-1
CCN(CC)P(=O)(Nc1ccc(C)cc1Br)c1ccc(N(C)C)cc1NC(=O)c1ccco1 (configuration not stated),-10%,16µM*,?,?,-9%,-66*
COc1ccc(-n2cc(CN(C)C3CCOCC3)c(-c3cccc(F)c3)n2)cc1,?,18µM*,?,?,?,-12
O=[N+]([O-])c1cc(Cl)cc2cccnc12,.,.,.,-8%,.,.
